Activity calls are given as the source filed them. Rule for the calls: active = hit-call score of the fitted dose curve at least 0.9, where 1 is the maximum; inactive = score below 0.9.
How the values were obtained:
[1] = read-out: Interleukin-8 (IL8), CXCL8 (gene 3576); assay: BSK_KF3CT_IL8: BioMAP Diversity Plus: KF3CT Assay for Interleukin-8 (IL8) Biomarker Activity (AID 2284254); details: primary human keratinocytes with fibroblasts
Outline: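 ELISA detection of IL-8 from a human skin co-culture, keratinocytes with foreskin fibroblasts, at 24 h following chemical exposure, with gain of signal scored against DMSO controls.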

[2] = read-out: Macrophage Inflammatory Protein-1 Alpha (MIP1a), CCL3 (gene 6348); assay: BSK_IMphg_MIP1a: BioMAP Diversity Plus: IMphg Assay for Macrophage Inflammatory Protein-1 Alpha (MIP1a) Biomarker Activity (AID 2284255); details: primary human endothelial cells with macrophages
Outline: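 MIP-1a protein levels were quantified by ELISA after 24 h treatment of human endothelial cell–macrophage co-cultures, compared with DMSO. Parallel cultures were fixed with TCA and stained with 0.1% SRB to gauge overt cytotoxicity.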

[3] = read-out: Plasminogen activator inhibitor-1 (PAI1), SERPINE1 (gene 5054); assay: BSK_MyoF_PAI1: BioMAP Diversity Plus: MyoF Assay for Plasminogen activator inhibitor-1 (PAI1) Biomarker Activity (AID 2284256); details: primary human lung fibroblasts
Outline: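 Activity reflects increased PAI-1, determined by ELISA and compared with DMSO, in human lung fibroblasts treated for 24 h.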

[4] = read-out: CD69, CD69 (gene 969); assay: BSK_IMphg_CD69: BioMAP Diversity Plus: IMphg Assay for CD69 Biomarker Activity (AID 2284257); details: primary human endothelial cells with macrophages
Outline: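 Readout is ELISA for CD69 in primary human venular endothelial cell/macrophage co-culture, taken at 24 h post-dosing. SRB staining of parallel cultures gauged overt cytotoxicity; signal increase versus DMSO defined activity.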

[5] = read-out: Eotaxin 3, CCL26 (gene 10344); assay: BSK_BF4T_Eotaxin3: BioMAP Diversity Plus: BF4T Assay for Eotaxin 3 Biomarker Activity (AID 2284258); details: primary human bronchial epithelial cells with fibroblasts
Outline: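 ELISA measurement of Eotaxin-3 after 24 h chemical exposure in a bronchial epithelial/dermal fibroblast co-culture, with DMSO as baseline. Parallel SRB staining (0.1% SRB after 10% TCA fixation, 560 nm) flagged overt cytotoxicity.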

[6] = read-out: Monocyte Chemoattractant Protein-1 (MCP1), CCL2 (gene 6347); assay: BSK_BF4T_MCP1: BioMAP Diversity Plus: BF4T Assay for Monocyte Chemoattractant Protein-1 (MCP1) Biomarker Activity (AID 2284259); details: primary human bronchial epithelial cells with fibroblasts
Outline: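 MCP-1 ELISA readout taken 24 h after dosing in the BF4T system (bronchial epithelial cells plus dermal fibroblasts). Parallel SRB total-protein staining flagged cytotoxicity; DMSO served as baseline, positive fitting direction.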

[7] = read-out: Interleukin-8 (IL8), CXCL8 (gene 3576); assay: BSK_MyoF_IL8: BioMAP Diversity Plus: MyoF Assay for Interleukin-8 (IL8) Biomarker Activity (AID 2284261); details: primary human lung fibroblasts
Outline: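 In this multiplexed primary-cell system, fibroblasts from human lung are treated with chemicals, and IL-8 is detected by ELISA at 24 h, with DMSO serving as the negative reference.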

[8] = read-out: CD90, THY1 (gene 7070); assay: BSK_BF4T_CD90: BioMAP Diversity Plus: BF4T Assay for CD90 Biomarker Activity (AID 2284262); details: primary human bronchial epithelial cells with fibroblasts
Outline: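 CD90 levels by ELISA after 24 h treatment of human bronchial epithelial cell/dermal fibroblast cultures, analysed versus DMSO. Overt cytotoxicity checked in parallel cultures by sulforhodamine B staining.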

[9] = read-out: Interleukin-8 (IL8), CXCL8 (gene 3576); assay: BSK_BF4T_IL8: BioMAP Diversity Plus: BF4T Assay for Interleukin-8 (IL8) Biomarker Activity (AID 2284263); details: primary human bronchial epithelial cells with fibroblasts
Outline: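 Human bronchial epithelial cells with dermal fibroblasts co-culture; IL-8 measured by ELISA 24 hours after dosing, fitted vs DMSO. Cytotoxicity tracked in parallel cultures by SRB total-protein staining.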

[10] = read-out: Interleukin-1 alpha (IL1a), IL1A (gene 3552); assay: BSK_BF4T_IL1a: BioMAP Diversity Plus: BF4T Assay for Interleukin-1 alpha (IL1a) Biomarker Activity (AID 2284264); details: primary human bronchial epithelial cells with fibroblasts
Outline: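 ELISA read-out of IL-1α from bronchial epithelial cell/dermal fibroblast co-cultures 24 h after compound addition. Increases scored against DMSO negative control. Cytotoxicity monitored by sulforhodamine B staining of parallel cultures.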

[11] = read-out: Decorin, DCN (gene 1634); assay: BSK_MyoF_Decorin: BioMAP Diversity Plus: MyoF Assay for Decorin Biomarker Activity (AID 2284265); details: primary human lung fibroblasts
Outline: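 Lung fibroblast cultures, 24 h chemical exposure. Decorin by ELISA, positive fitting direction, DMSO baseline.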

[12] = read-out: KRT18 (gene 3875); assay: BSK_BF4T_Keratin818: BioMAP Diversity Plus: BF4T Assay for Keratin 818 Biomarker Activity (AID 2284266); details: primary human bronchial epithelial cells with fibroblasts
Outline: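 Keratin 8/18 levels quantified by ELISA after 24 h chemical treatment of bronchial epithelial cell/dermal fibroblast co-cultures, fitted in positive direction relative to DMSO. Parallel SRB staining tracks overt cytotoxicity.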

[13] = BSK_MyoF_SRB: Viability Assessment in the BioMAP Diversity Plus: MyoF Assay (AID 2284267); details: primary human lung fibroblasts;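 note: total protein by SRB absorbance in parallel cultures as cytotoxicity measure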
Outline: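 Lung fibroblast cultures, 24 h post-dose; fix 10% TCA, stain 0.1% SRB, read 560 nm. Signal = total protein as cytotoxicity measure; fitted relative to DMSO negative control.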

[14] = read-out: Matrix Metallopeptidase 1 (MMP1), MMP1 (gene 4312); assay: BSK_MyoF_MMP1: BioMAP Diversity Plus: MyoF Assay for Matrix Metallopeptidase 1 (MMP1) Biomarker Activity (AID 2284268); details: primary human lung fibroblasts
Outline: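 MMP1 measured by ELISA 24 h after dosing primary human lung fibroblasts; cytotoxicity checked in parallel cultures by sulforhodamine B total-protein staining read at 560 nm.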

[15] = read-out: TIMP metallopeptidase inhibitor 1 (TIMP1), TIMP1 (gene 7076); assay: BSK_MyoF_TIMP1: BioMAP Diversity Plus: MyoF Assay for TIMP metallopeptidase inhibitor 1 (TIMP1) Biomarker Activity (AID 2284269); details: primary human lung fibroblasts
Outline: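 Primary human lung fibroblasts, MyoF multiplex system; chemical exposure 24 h; TIMP-1 by ELISA; positive fitting direction vs DMSO control.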

[16] = read-out: Matrix Metallopeptidase 1 (MMP1), MMP1 (gene 4312); assay: BSK_BF4T_MMP1: BioMAP Diversity Plus: BF4T Assay for Matrix Metallopeptidase 1 (MMP1) Biomarker Activity (AID 2284270); details: primary human bronchial epithelial cells with fibroblasts
Outline: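 MMP-1 quantified by ELISA in primary human bronchial epithelial/dermal fibroblast co-cultures, 24 hours post-dosing, with DMSO as baseline; parallel sulforhodamine B staining (560 nm) tracks overt cytotoxicity.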

[17] = read-out: Tissue plasminogen activator (tPA), PLAT (gene 5327); assay: BSK_BF4T_tPA: BioMAP Diversity Plus: BF4T Assay for Tissue plasminogen activator (tPA) Biomarker Activity (AID 2284272); details: primary human bronchial epithelial cells with fibroblasts
Outline: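 tPA level quantified by ELISA at 24 h post-treatment in bronchial epithelial/dermal fibroblast co-cultures, gain of signal scored against DMSO baseline. Parallel cultures stained with 0.1% SRB (560 nm) to flag overt cytotoxicity.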

[18] = read-out: Plasminogen Activator Inhibitor-1 (PAI1), SERPINE1 (gene 5054); assay: BSK_BF4T_PAI1: BioMAP Diversity Plus: BF4T Assay for Plasminogen Activator Inhibitor-1 (PAI1) Biomarker Activity (AID 2284273); details: primary human bronchial epithelial cells with fibroblasts
Outline: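 PAI-1 levels quantified by ELISA 24 h post-dosing in bronchial epithelial cell plus dermal fibroblast cultures. Signal gain referenced to DMSO baseline. Sulforhodamine B total-protein staining of parallel wells checked cytotoxicity.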

Measured: AC50

O=C(O)C(F)(F)C(F)(F)C(F)(F)C(F)(F)C(F)(F)C(F)(F)C(F)(F)C(F)(F)C(F)(F)C(F)(F)C(F)(F)C(F)(F)C(F)(F)F
not listed: [18]
inactive: all other assays above

CCCCCCCCCCCCCCCC[N+](C)(C)Cc1ccccc1
active: [3] 2.47 µM | [7] 5.84 µM | [11] 9.35 µM | [13] 5.13 µM | [14] 2.7 µM | [15] 8.14 µM

C=CC(F)(F)C(F)(F)C(F)(F)C(F)(F)C(F)(F)C(F)(F)C(F)(F)C(F)(F)C=C
not listed: [18]
inactive: all other assays above

CC(=O)Nc1ccc(N=Nc2cc(C)ccc2O)cc1
inactive: [3] | [7] | [11] | [13] | [15]
active: [14] 31 µM

CCc1c(Br)c(Br)c(Br)c(Br)c1Br
inactive: [3] | [7] | [11] | [13] | [15]
active: [14] 13.2 µM

OCCCC(F)(F)C(F)(F)C(F)(F)F
inactive: all assays above

CO[Si](OC)(c1ccccc1)c1ccccc1
active: [3] 30.5 µM | [13] 29.4 µM | [14] 28.9 µM
inactive: [7] | [11] | [15]

FC(F)(F)C(F)(F)C(F)(F)C(F)(F)C(F)(F)C(F)(F)C(F)(F)Br
not listed: [18]
inactive: all other assays above

O=C(O)C(F)(OC(F)(F)C(F)(OC(F)(F)C(F)(F)C(F)(F)F)C(F)(F)F)C(F)(F)F (configuration not stated)
not listed: [18]
inactive: all other assays above

C=C(C)C(=O)OCC(F)(F)C(F)(F)C(F)(F)C(F)(F)C(F)(F)C(F)(F)C(F)(F)F
not listed: [18]
inactive: all other assays above

Source: PubChem BioAssay (EPA / NIEHS)
